# Laboratory results reported in the supplement of paper PMC4466140.
# Key:
# Experiment in all cases: SPOT peptide array binding signal intensity (averaged, normalized) (arbitrary units (background-subtracted, floor 0; scale differs between SH3 domains)); higher = stronger binding of the SH3 domain to the peptide
# [1] = biological target: AgAbp1
# In short: (§1)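 The binding signal is the normalized, background-subtracted spot intensity averaged over replicates; its arbitrary units differ between domains. It was obtained by incubating 10 μg/ml GST-fused SH3 domains from four yeast species overnight at 4°C in TBS-based blocking buffer on cellulose membranes with synthetic 15-mer peptides, cysteines replaced by serines, then detecting with anti-GST antibody, HRP anti-mouse secondary and luminol.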
# [2] = biological target: AgBbc1
# In short: as §1
# [3] = biological target: AgBem1-D1
# In short: as §1
# [4] = biological target: AgBzz1-D1
# In short: as §1
# [5] = biological target: AgBzz1-D2
# In short: as §1
# [6] = biological target: AgCyk3
# In short: as §1
# [7] = biological target: AgFus1
# In short: as §1
# [8] = biological target: AgHof1
# In short: as §1
# [9] = biological target: AgHse1
# In short: as §1
# [10] = biological target: AgLsb1
# In short: as §1
# [11] = biological target: AgLsb4
# In short: as §1
# [12] = biological target: AgMyo5
# In short: as §1
# [13] = biological target: AgNbp2
# In short: as §1
# [14] = biological target: AgRvs167
# In short: as §1
# [15] = biological target: AgSho1
# In short: as §1
# [16] = biological target: AgSla1-D1-D2
# In short: as §1
# [17] = biological target: AgSla1-D3
# In short: as §1
# [18] = biological target: CaAbp1-D1
# In short: as §1
# [19] = biological target: CaAbp1-D2
# In short: as §1
# [20] = biological target: CaBbc1
# In short: as §1
# [21] = biological target: CaBem1-D1
# In short: as §1
# [22] = biological target: CaBzz1-D1
# In short: as §1
# [23] = biological target: CaBzz1-D2
# In short: as §1
# [24] = biological target: CaCyk3
# In short: as §1
# [25] = biological target: CaFus1
# In short: as §1
# [26] = biological target: CaHof1
# In short: as §1
# [27] = biological target: CaHse1
# In short: as §1
# [28] = biological target: CaLsb1
# In short: as §1
# [29] = biological target: CaLsb4
# In short: as §1
# [30] = biological target: CaMyo5
# In short: as §1
# [31] = biological target: CaNbp2
# In short: as §1
# [32] = biological target: CaRvs167
# In short: as §1
# [33] = biological target: CaRvs167-3
# In short: as §1
# [34] = biological target: CaSho1
# In short: as §1
# [35] = biological target: CaSla1-D1-D2
# In short: as §1
# [36] = biological target: CaSla1-D3
# In short: as §1
# [37] = biological target: ScAbp1
# In short: as §1
# [38] = biological target: ScBbc1
# In short: as §1
# [39] = biological target: ScBem1-D1
# In short: as §1
# [40] = biological target: ScBzz1-D1
# In short: as §1
# [41] = biological target: ScBzz1-D2
# In short: as §1
# [42] = biological target: ScCyk3
# In short: as §1
# [43] = biological target: ScFus1
# In short: as §1
# [44] = biological target: ScHof1
# In short: as §1
# [45] = biological target: ScHse1
# In short: as §1
# [46] = biological target: ScLsb1
# In short: as §1
# [47] = biological target: ScLsb2
# In short: as §1
# [48] = biological target: ScLsb3
# In short: as §1
# [49] = biological target: ScLsb4
# In short: as §1
# [50] = biological target: ScMyo3
# In short: as §1
# [51] = biological target: ScMyo5
# In short: as §1
# [52] = biological target: ScNbp2
# In short: as §1
# [53] = biological target: ScPex13
# In short: as §1
# [54] = biological target: ScRvs167
# In short: as §1
# [55] = biological target: ScSho1
# In short: as §1
# [56] = biological target: ScSla1-D1-D2
# In short: as §1
# [57] = biological target: ScSla1-D3
# In short: as §1
# [58] = biological target: SpAbp1-D1
# In short: as §1
# [59] = biological target: SpBbc1
# In short: as §1
# [60] = biological target: SpBzz1-D1
# In short: as §1
binder,measurement,setting,value
RRSKSLPTTPGIRSG,SPOT peptide array binding signal intensity,[1],744
same,SPOT peptide array binding signal intensity,[2],104
same,SPOT peptide array binding signal intensity,[3],348
same,SPOT peptide array binding signal intensity,[4],45
same,SPOT peptide array binding signal intensity,[5],43
same,SPOT peptide array binding signal intensity,[6],4
same,SPOT peptide array binding signal intensity,[7],120
same,SPOT peptide array binding signal intensity,[8],158
same,SPOT peptide array binding signal intensity,[9],816
same,SPOT peptide array binding signal intensity,[10],50.8
same,SPOT peptide array binding signal intensity,[11],128
same,SPOT peptide array binding signal intensity,[12],≤ 0
same,SPOT peptide array binding signal intensity,[13],213
same,SPOT peptide array binding signal intensity,[14],2.33
same,SPOT peptide array binding signal intensity,[15],4520
same,SPOT peptide array binding signal intensity,[16],469
same,SPOT peptide array binding signal intensity,[17],1.75
same,SPOT peptide array binding signal intensity,[18],1220
same,SPOT peptide array binding signal intensity,[19],1180
same,SPOT peptide array binding signal intensity,[20],216
same,SPOT peptide array binding signal intensity,[21],54
same,SPOT peptide array binding signal intensity,[22],292
same,SPOT peptide array binding signal intensity,[23],115
same,SPOT peptide array binding signal intensity,[24],17
same,SPOT peptide array binding signal intensity,[25],450
same,SPOT peptide array binding signal intensity,[26],≤ 0
same,SPOT peptide array binding signal intensity,[27],31.5
same,SPOT peptide array binding signal intensity,[28],3.5
same,SPOT peptide array binding signal intensity,[29],276
same,SPOT peptide array binding signal intensity,[30],7.5
same,SPOT peptide array binding signal intensity,[31],430
same,SPOT peptide array binding signal intensity,[32],15.2
same,SPOT peptide array binding signal intensity,[33],55.5
same,SPOT peptide array binding signal intensity,[34],1030
same,SPOT peptide array binding signal intensity,[35],2240
same,SPOT peptide array binding signal intensity,[36],≤ 0
same,SPOT peptide array binding signal intensity,[37],261
same,SPOT peptide array binding signal intensity,[38],19.2
same,SPOT peptide array binding signal intensity,[39],54
same,SPOT peptide array binding signal intensity,[40],25
same,SPOT peptide array binding signal intensity,[41],27
same,SPOT peptide array binding signal intensity,[42],96
same,SPOT peptide array binding signal intensity,[43],163
same,SPOT peptide array binding signal intensity,[44],1.25
same,SPOT peptide array binding signal intensity,[45],1360
same,SPOT peptide array binding signal intensity,[46],77
same,SPOT peptide array binding signal intensity,[47],6
same,SPOT peptide array binding signal intensity,[48],444
same,SPOT peptide array binding signal intensity,[49],21
same,SPOT peptide array binding signal intensity,[50],6.5
same,SPOT peptide array binding signal intensity,[51],≤ 0
same,SPOT peptide array binding signal intensity,[52],203
same,SPOT peptide array binding signal intensity,[53],23.2
same,SPOT peptide array binding signal intensity,[54],18.7
same,SPOT peptide array binding signal intensity,[55],5840
same,SPOT peptide array binding signal intensity,[56],4460
same,SPOT peptide array binding signal intensity,[57],70.5
same,SPOT peptide array binding signal intensity,[58],2040
same,SPOT peptide array binding signal intensity,[59],6.5
same,SPOT peptide array binding signal intensity,[60],226
